Test results reported in the supplement of paper PMC13380429.

Tested on: Vero E6 infected with SARS-CoV-2
Test: inhibition of SARS-CoV-2 cytopathic effect; higher = more antiviral protection, active = above 15
Settings: 48 h

Measured: inhibition of SARS-CoV-2 cytopathic effect

O=C(O)[C@H]1O[C@@H](Oc2cc3oc(-c4ccccc4)cc(=O)c3c(O)c2O)[C@H](O)[C@@H](O)[C@@H]1O [baicalin]
inactive: 1 nM 2.44% | 8.33 nM -0.79% | 100 nM -1.89% | 833.33 nM -5.03% | 10000 nM 2.97%

O=C(NCc1ccccc1)c1csc(Nc2ccncn2)n1 [thiazovivin]
inactive: 1 nM -2.48% | 8.33 nM 1.22% | 100 nM -1.94% | 833.33 nM -2% | 10000 nM -11.5%

Cc1ncc(CO)c(C=O)c1O [pyridoxal]
inactive: 1 nM 4.33% | 8.33 nM 2.21% | 100 nM 0.26% | 833.33 nM -1.64% | 10000 nM 1.19%

CC(C)C(=O)Nc1ncc(-c2cc(C(F)F)nn2-c2c(Cl)cccc2Cl)s1
inactive: 1 nM 0.32% | 8.33 nM 2.58% | 100 nM -0.32% | 833.33 nM -2.46% | 10000 nM -5.83%

CC(C)Oc1ccc(Cc2ccc(NC3=NCCN3)cc2)cc1
inactive: 1 nM 0.38% | 8.33 nM 0.26% | 100 nM 2.45% | 833.33 nM 0.98% | 10000 nM -0.97%

CC(=O)Nc1ccc(OC[C@](C)(O)C(=O)Nc2ccc([N+](=O)[O-])c(C(F)(F)F)c2)cc1 [andarine]
inactive: 1 nM -0.84% | 8.33 nM -0.36% | 100 nM -2.49% | 833.33 nM -1.89% | 10000 nM -1.92%

C[C@@H]1C(=O)O[C@H]2C[C@@]34[C@H]5C[C@@H](C(C)(C)C)[C@]36[C@@H](OC(=O)[C@@H]6O)O[C@@]4(C(=O)O5)[C@]21O [Ginkgolide A]
inactive: 1 nM 3.54% | 8.33 nM 2.25% | 100 nM 2.7% | 833.33 nM 1.3% | 10000 nM -1.89%

N#C/C(=C\c1ccc(O)c(O)c1)C(=O)NCCCc1ccccc1
inactive: 1 nM -2.32% | 8.33 nM -2.1% | 100 nM -0.73% | 833.33 nM 0.57% | 10000 nM 0.75%

CC(C)(C)c1ccc(C(=O)Nc2cn3cc(-n4ccnc4)ccc3n2)cc1
inactive: 1 nM 2.98% | 8.33 nM 0.55% | 100 nM 2.27% | 833.33 nM 2.13% | 10000 nM -0.45%

CCN(c1cc(C#CCN2CCOCC2)cc(C(=O)NCc2c(C)cc(C)[nH]c2=O)c1C)[C@H]1CC[C@H](N(C)CCOC)CC1
inactive: 1 nM -1.56% | 8.33 nM -1.99% | 100 nM 3.36% | 833.33 nM -2.9% | 10000 nM -5.69%

C[C@@H](Oc1ccc(Cl)cc1)c1ccnc2ncnn12
inactive: 1 nM -0.64% | 8.33 nM 0.02% | 100 nM -0.48% | 833.33 nM -2.21% | 10000 nM -3.4%

CC[C@@H](CO)NCCN[C@@H](CC)CO [ethambutol]
inactive: 1 nM 3.83% | 8.33 nM 4.26% | 100 nM 4.86% | 833.33 nM 5.12% | 10000 nM 2.55%

CN1C(=O)N(c2cc(Cl)cc(Cl)c2)C(=O)[C@@]1(C)Cc1ccc(Br)cc1
inactive: 1 nM -0.07% | 8.33 nM -0.29% | 100 nM -0.15% | 833.33 nM -1.61% | 10000 nM -5.8%

CC(C)(C)CCN1C[C@@H]2[C@@H](CNC(=O)c3cc(Cl)cc(Cl)c3)[C@@H]2C1
inactive: 1 nM 2.47% | 8.33 nM 2.05% | 100 nM 1.76% | 833.33 nM 2.2% | 10000 nM -10.4%

COc1ccc(-c2oc3c(CC=C(C)C)c(O[C@@H]4O[C@H](CO)[C@@H](O)[C@H](O)[C@H]4O)cc(O)c3c(=O)c2O[C@@H]2O[C@@H](C)[C@H](O)[C@@H](O)[C@H]2O)cc1 [icariin]
inactive: 1 nM 4.38% | 8.33 nM 3.84% | 100 nM 1.25% | 833.33 nM -0.92% | 10000 nM -4.04%

CCC(C)(C)C(=O)C(=O)N1CCC[C@H]1C(=O)OCCCc1cccnc1
inactive: 1 nM 0.46% | 8.33 nM 0.86% | 100 nM 1.28% | 833.33 nM -0.32% | 10000 nM 1.17%

CN1C(CSCC(F)(F)F)Nc2cc(Cl)c(S(N)(=O)=O)cc2S1(=O)=O (stereo not given) [polythiazide]
inactive: 1 nM -0.4% | 8.33 nM 0.91% | 100 nM 3.31% | 833.33 nM -0.95% | 10000 nM -1.62%

CC(=O)N[C@@H](CCC(N)=O)C(=O)O [aceglutamide]
inactive: 1 nM 1.69% | 8.33 nM 3.16% | 100 nM 6.3% | 833.33 nM 1.78% | 10000 nM -5.34%

COc1ccc(-c2cc3c(C)nc(N)nc3n([C@H]3CC[C@H](OCCO)CC3)c2=O)cn1
inactive: 1 nM -0.21% | 8.33 nM 2.83% | 100 nM 0.43% | 833.33 nM -10.1% | 10000 nM -10.3%

Cc1nc2ccccc2c(-c2ccc3c4c(ccnc24)CCO3)c1[C@H](OC(C)(C)C)C(=O)O
inactive: 1 nM -1.93% | 8.33 nM -2.73% | 100 nM -4.38% | 833.33 nM -4.78% | 10000 nM -3.59%

COc1ccc(/C=C/C(=O)Nc2ccccc2C(=O)O)cc1OC [tranilast]
inactive: 1 nM -0.23% | 8.33 nM -1.52% | 100 nM -1.22% | 833.33 nM 0.97% | 10000 nM 1.42%

CN1c2cc3c(cc2N=C(c2ccc(C(=O)O)cc2)c2ccccc21)C(C)(C)CCC3(C)C
inactive: 1 nM 4.92% | 8.33 nM 2.01% | 100 nM -1.76% | 833.33 nM 0.01% | 10000 nM -7.42%

Cc1[nH]cnc1CN1CCc2c(c3ccccc3n2C)C1=O [alosetron]
inactive: 1 nM -0.13% | 8.33 nM -3.23% | 100 nM -3.51% | 833.33 nM -1.58% | 10000 nM -2.24%

O=C(O)CCCN1C(=O)c2cccc3cccc(c23)C1=O [isodibut]
inactive: 1 nM -4.53% | 8.33 nM -1.77% | 100 nM -4.8% | 833.33 nM -0.3% | 10000 nM -2.2%

N[C@H]1C[C@@H]1c1ccc(-c2cccc(O)c2)cc1
inactive: 1 nM 1.62% | 8.33 nM -1.45% | 100 nM -0.41% | 833.33 nM -1.63% | 10000 nM -0.24%

O=C(NOCCO)c1ccc2cncn2c1Nc1ccc(I)cc1F
inactive: 1 nM -1.68% | 8.33 nM -5.37% | 100 nM -12.8% | 833.33 nM -14.4% | 10000 nM -13.2%

CC#C[C@@H](CC(=O)O)c1ccc(OCc2cccc(-c3ccc(C(F)(F)F)cc3)c2)cc1
inactive: 1 nM -0.29% | 8.33 nM 1.42% | 100 nM -0.33% | 833.33 nM 2.32% | 10000 nM 4.27%

C=CC1=C(C)c2cc3[nH]c(cc4nc(cc5[nH]c(cc1n2)c(C)c5CCC(=O)O)C(CCC(=O)O)=C4C)c(C)c3C=C [protoporphyrin-IX]
inactive: 1 nM -0.78% | 8.33 nM -0.99% | 100 nM -0.13% | 833.33 nM -0.31% | 10000 nM -4.69%

O=C(O)C[C@H](O)C[C@H](O)/C=C/c1c(C2CC2)nc2ccccc2c1-c1ccc(F)cc1 [pitavastatin]
inactive: 1 nM 1.96% | 8.33 nM 3.86% | 100 nM 3.12% | 833.33 nM 2.39% | 10000 nM 6.01%

O=C(O)[C@H]1CCCN(CCC=C(c2ccccc2)c2ccccc2)C1 (racemic)
inactive: 1 nM -0.52% | 8.33 nM -1.42% | 100 nM -2.13% | 833.33 nM -4.16% | 10000 nM -2.22%

C1=Cc2cccc(OCC3CNCCO3)c2C1 (stereo not given) [indeloxazine]
inactive: 1 nM 1.29% | 8.33 nM 2.5% | 100 nM 1.2% | 833.33 nM 0.43% | 10000 nM -0.62%

O=C(O)COc1ccc(/C=C2\SC(=O)NC2=O)cc1
inactive: 1 nM 0.12% | 8.33 nM 0.67% | 100 nM 5.3% | 833.33 nM 4.16% | 10000 nM -0.64%

COc1ccc(C2(CNC(=O)c3ccc(NC(=O)c4ccco4)cc3)CCOCC2)cc1
inactive: 1 nM 1.26% | 8.33 nM 1.21% | 100 nM -2.16% | 833.33 nM -1.65% | 10000 nM -2.44%

CC(SC(=O)c1cccs1)C(=O)NCC(=O)O (stereo not given) [stepronin]
inactive: 1 nM 2.01% | 8.33 nM -0.48% | 100 nM 1.48% | 833.33 nM 0.5% | 10000 nM -1.74%

CC(C)C[C@@H](NC(=O)[C@H](Cc1ccccc1)NC(=O)CNC(=O)[C@@H](C)NC(=O)[C@@H](N)Cc1ccc(O)cc1)C(=O)O
inactive: 1 nM -0.21% | 8.33 nM 3.3% | 100 nM 1.72% | 833.33 nM 2.13% | 10000 nM 0%
